Peg3 promoter – inhibitors of Peg3 promoter; AID 588405; inhibition, % at 20 µM; HeLa PEG-Prom luciferase reporter, luminescence, overnight; 1.7% of 360,000 active;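 active = inhibition of at least 50% at 20 µM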
EBV LMP1 NFkB – Epstein-Barr LMP1 NF-kappaB reporter inhibition. inhibition, % at 12.5 µM. LMP1-induced NF-kappaB luciferase reporter cells, luminescence. 0.69% of 350,000 active; in the data active = inhibition above about 41%;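 also: 0% = neutral control wells and 100% = reference inhibitor control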
TRPM1 prom inh – reduces MITF-dependent TRPM1 promoter luciferase signal; SK-MEL-5 TRPM1 promoter luciferase, 24 h; inhibition, % at 12.5 µM; 0.83% of 330,000 active;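 active = mean inhibition across replicates of 60% or more, whatever share of single replicates reaches that level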
HIF-2a block – HIF-2a inhibition. 0.72% of 360,000 active. 786-0 RCC cells HIF-2a reporter, luciferase luminescence, overnight. inhibition, % at 18.8 µM. AID 624352;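 active = inhibition of the luminescence signal of 40% or more relative to plate controls, in a single-dose primary screen at 18.75 µM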
CF NFkB block – inhibitors of cystic fibrosis induced NF-kB; 0.86% of 360,000 active; inhibition, % at 5 µM; KKLEB NF-kB-GFP reporter, PAF-induced, GFP fluorescence overnight;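 active = at least 50% inhibition at 5 µM, scaled per plate between neutral and stimulator controls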;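 also: PAF is a Pseudomonas aeruginosa culture filtrate used as stimulus; plate controls were PAF-stimulated DMSO wells for no effect and unstimulated DMSO wells for full effect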
KKLEB cytotox – counter-screen for CF NF-kB inhibitors: cytotoxicity. activity change (cytotoxicity), % at 5 µM. KKLEB CF airway cells viability, ATPlite luminescence, overnight; active compounds read low; cells stimulated with P. aeruginosa culture filtrate. 0.36% of 360,000 active;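 active = corrected activity change at or below -50% at 5 µM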
* = called active by the depositor; . = no result given. Shown are actives, neighbours in structure and some others; about 3% of the full set was active somewhere.

SMILES	Peg3 promoter	EBV LMP1 NFkB	TRPM1 prom inh	HIF-2a block	CF NFkB block	KKLEB cytotox
CC12CCC(=O)C=C1CCC1C2C(O)CC2(C)C1CCC2(O)C(=O)CO (stereo not drawn)	-15.2	9.8	-33.8	23.7	61.2*	21.0
COc1ccc(C(=O)c2sc(Nc3ccccc3)nc2N)cc1OC	78.1*	7.9	-33.2	-74.3	49.5	-7.0
C[C@H](CO)N1C[C@H](C)[C@@H](CN(C)C(=O)Nc2ccc(F)cc2)Oc2cc(Br)ccc2S1(=O)=O	12.6	-8.7	.	14.9	24.0	-0.4
Cc1c(Cl)cccc1Nc1n[nH]c(=S)s1	101.1*	1.0	13.8	-39.9	-17.3	-0.6
CCCCCCN1C[C@@H](O)[C@H](n2cc(COC(=O)c3ccccc3)nn2)C[C@@H]1c1ccc(C)cc1	47.8	-1.6	.	11.9	-7.3	-26.3
O=C(CCN1C(=O)/C(=C/c2ccccc2Cl)SC1=S)Nc1cccnc1	-29.1	-6.0	-7.0	-19.5	-33.6	1.2
COc1ccc(NC(=O)COC(=O)/C=C/C(=O)OCC(=O)Nc2ccc(OC)c(Cl)c2)cc1Cl	56.2*	-21.1	-6.9	21.5	-22.1	-8.3
Cc1cc(F)cc(-c2cc(C(=O)NCc3ccco3)[nH]n2)c1	-88.5	.	.	-142.1	-8.2	-1.1
COc1ccc(NC(=O)C2Cc3c(-c4cccc(NC(C)=O)c4)ccnc3O2)cn1 (stereo not drawn)	19.5	.	.	21.6	12.6	-7.7
O=C(CCNc1cccc(F)c1)c1cc2ccccc2o1	-28.3	45.7*	-7.7	-57.1	4.9	6.5
c1ccc(CSc2ncnc3sccc23)cc1	-63.4	0.2	-12.5	-110.9	8.4	-7.1
COc1ccc(NC(=O)N(C)[C@H]2C[C@H]3c4[nH]c5ccc(-c6ccc7c(c6)OCO7)cc5c4CCN3C[C@H]2[C@H](C)O)cc1	54.6*	-9.0	.	-10.6	10.3	-2.4
COc1ccccc1-c1noc2c1C(=O)N(C(=O)OC(C)(C)C)CC2	7.7	1.9	.	-8.8	4.6	6.3
CCOC(=O)N1CCC(NC(=O)C2CCCN(Cc3nc(-c4cccc(Cl)c4)oc3C)C2)CC1 (stereo not drawn)	6.0	52.5*	24.9	8.7	-3.0	-4.9
O=C(OCc1nc2ccccc2s1)[C@@H]1CCCN1S(=O)(=O)c1ccccc1F	-59.7	76.8*	-2.0	-139.9	-5.0	6.0
Cc1ccc2c(c1)[C@H]1[C@H](CO2)[C@H](c2ccccc2)[C@]2(C)C(=O)N(C)CC(=O)N12	8.4	6.6	-4.1	7.1	-4.0	-8.3
COc1ccc(CCn2nnc3ccccc3c2=O)cc1OC	-232.9	-25.2	.	-222.5	-6.2	4.6
O=C(Nc1cccc(Cl)c1)Nc1ccnc(-c2cccnc2)n1	78.0*	58.2*	2.5	-73.4	-107.2	9.5
O=C1/C(=C/c2ccc(N3CCOCC3)o2)SC(=Nc2ccccc2)N1CCc1c[nH]c2ccccc12	102.0*	15.5	55.0	92.6*	-20.7	-51.3*
O=C(Nc1ccc(Cl)c(Cl)c1)c1ccc(Cl)c(Cl)c1	-127.0	-22.9	-50.5	-272.4	-1.6	-3.4
COc1cc(COCC(O)CN2C(C)CCCC2C)cc(OC)c1OC (stereo not drawn)	5.9	87.8*	-2.8	15.8	-0.8	2.0
COc1ccccc1Cc1c(-c2ccc(C#N)cc2)nc2c(Cl)cc(C(F)(F)F)cn12	.	.	.	-10.3	.	.
CN(C)CCC1(C2=CCCC2)CC/C(=C/c2ccc(Cl)cc2)C1=O (stereo not drawn)	95.3*	8.5	-9.6	-11.7	-10.8	9.5
CCCCCCCCCCCCC/C=C/[C@@H](O)[C@@H](N)CO	55.3*	4.0	9.5	6.0	-8.4	-1.0
NC1=CC(=O)C(=O)c2ccccc21	55.0*	0.0	96.7*	0.3	68.4*	-26.1
CNC(=O)C[C@@H]1CC[C@@H]2[C@H](COC[C@H](O)CN2S(=O)(=O)c2ccccc2Cl)O1	.	.	.	9.3	.	.
CN1CCN(c2ncnc3c2ncn3[C@H]2CN(Cc3ccc(-c4ccccc4)cc3)C[C@@H](CO)O2)CC1	27.7	.	.	-0.6	9.0	-8.2
NC(=O)c1ccsc1NC(=O)c1ccc2c(c1)CCCC2	-125.4	-69.2	12.3	-157.9	-17.4	-57.7*
O=C1/C(=C/c2ccc(Cl)cc2)SC(=S)N1CCC(=O)N1CCCCC1CCO (stereo not drawn)	38.9	5.1	6.5	4.1	18.7	-11.9

Bioassay records as filed in PubChem.
